Rab9 promoter act: activates the Rab9 promoter; Huh7 Rab9 promoter-luciferase reporter, luminescence, 24 h; Potency, µM (highest dose often 9.22 µM), inactives show top-dose activation, negative = inhibition, hits mostly activators; hit rate 2.8% among 320,000; AID 485297; note: % of control where 0% means no effect; nearly all actives have a fitted effect of over 60% in size
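Rab9 promoter-driven luciferase in stably transfected Huh7 cells; 1500 cells/well rested 2 h, exposed to compound in DMSO for 24 h at 37 °C, 5% CO2. Luminescence read 10 min after adding luciferase reagent at ambient temperature.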
NPC1 prom act: activators of NPC1 promoter. Huh7 NPC1 promoter luciferase reporter, 24 h. Potency, µM (doses to about 9.22 µM), for inactives: at the highest dose activation, most hits filed as activators. hit rate 2.4% among 320,000; note: % of control where 0% means no effect; nearly all actives have a fitted effect of over 60% in size
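In 1536-well qHTS, Huh7 cells harboring an NPC1 promoter–luciferase construct received compound for 24 h; activation was quantified by luminescence following luciferase reagent addition.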
SMN2 splice up: increases expression of the SMN2 splice variant; AID 1458; hit rate 2.8% among 210,000; Potency, µM (titrated, usually from 46.1 µM), inactives show at the top dose activity change, positive = activation, hits mostly activators; HEK293 SMN2-luciferase splicing reporter, luminescence, 30-36 h; note: % of control where 0% means no effect; nearly all actives have a fitted effect of over 55% in size
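HEK293 cells carry an SMN2 minigene-luciferase reporter in which exon 7 inclusion puts luciferase in frame. Cells were seeded at 2000 cells/well, attached for 10-12 hours, then exposed to compounds for 30-36 hours at 37C before ONE-Glo luminescence.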
Luc counter: counter-screen: inhibitors of Kinase-Glo firefly luciferase. Q27757. Kinase-Glo luciferase, ATP luminescence, 8 min. Potency, µM (titrated, usually from 38.3 µM), for inactives: at the top dose activity change, negative = inhibition, actives largely listed as inhibitors. hit rate 0.28% among 200,000; note: % is set by controls: 0 for no effect and ±100 for the full control effect; nearly all actives have a fitted effect of over 60% in size
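Luminescence was the read-out, taken after 8-minute incubation at ambient temperature. Luciferase turned over luciferin with 10 uM ATP in imidazole pH 7.2 buffer containing KCl, MgCl2, Tween 20 and BSA.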
FLuc modulator: inhibits or activates purified firefly luciferase, miR-21 counter-screen; P08659; purified FLuc, Km substrates, luminescence inhibition; Potency, µM (top dose mostly 57.5 µM), for the others: at the top dose activity change, negative = inhibition, hits mostly inhibitors; hit rate 6.9% among 360,000; AID 588342;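 note: plate controls were vehicle for no effect and reference inhibitor for full effect; nearly all actives have a fitted effect of over 55% in size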
Target sequence (P08659 whole entry, looked up): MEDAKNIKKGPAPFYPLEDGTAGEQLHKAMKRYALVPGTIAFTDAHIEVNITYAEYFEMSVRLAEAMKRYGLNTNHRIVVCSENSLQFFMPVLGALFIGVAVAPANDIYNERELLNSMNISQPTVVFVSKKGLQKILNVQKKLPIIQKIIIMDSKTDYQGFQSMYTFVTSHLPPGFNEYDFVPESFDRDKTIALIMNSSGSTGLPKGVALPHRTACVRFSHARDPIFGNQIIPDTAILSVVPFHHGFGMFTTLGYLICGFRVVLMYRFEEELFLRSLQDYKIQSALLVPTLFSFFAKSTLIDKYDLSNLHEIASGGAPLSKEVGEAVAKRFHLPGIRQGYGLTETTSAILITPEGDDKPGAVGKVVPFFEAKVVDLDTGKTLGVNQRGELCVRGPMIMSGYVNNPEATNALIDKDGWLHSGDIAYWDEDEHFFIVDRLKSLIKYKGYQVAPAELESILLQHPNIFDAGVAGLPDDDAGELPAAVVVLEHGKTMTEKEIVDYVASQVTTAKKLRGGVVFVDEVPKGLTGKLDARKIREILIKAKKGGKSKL
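Purified P. pyralis luciferase, 10 nM final, with Km-level 10 uM D-luciferin and 10 uM ATP in 50 mM Tris acetate pH 7.5, 10 mM Mg acetate, 0.01% Tween-20, 0.05% BSA; 6-point qHTS titration about 60 µM downward; luminescence read.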
* hit, by the source's call; ? = inconclusive; . = not tested or not shown; [ ] = another dose, or the depositor's remark. Most compounds without a hit are left out; they make up all but 7.3% or so of the library. Calls come from the whole dose curve; as a rule, active = well fitted curve in the direction sought with a large enough effect; inconclusive = small, poorly fitted or top-dose-only effect, or another doubt; inactive = no such curve, though single readings can be large; an effect the other way counts as inactive or inconclusive. Potency is the fitted concentration of half-maximal effect.

SMILES	Rab9 promoter act	NPC1 prom act	SMN2 splice up	Luc counter	FLuc modulator
CNC(=S)N/N=C/c1ccc(-c2cccc(C(=O)O)c2)o1	2.8µM*	2.2µM*	.	.	6.7µM*
O=C(/C=C/c1ccco1)Nc1ccc2c(c1)OCO2	0.79µM*	1.8µM*	10µM*	-19%	6µM*
CC1CCCCN1CCCNC(=O)c1[nH]c2ccccc2c1Sc1ccc(Cl)cc1 (stereo not given)	.	.	.	.	-2%
Cc1ccc(S(=O)(=O)N(C)C)cc1NC(=O)COC(=O)/C=C/c1ccc2c(c1)OCO2	1%	-1%	3%	-3%	21µM*
CC(O)CNc1nc2sc3c(c2c(=O)n1Cc1ccco1)CCCCC3 (stereo not given)	30%	?	.	.	17µM*
COC(=O)c1c(SC)nc2ccccc2c1OCc1ccc(C)cc1	.	.	.	.	-3%
O=C(CSc1cccs1)Nc1ccc2ccccc2c1	?	?	9%	-8%	21µM*
CC(C)CCC[C@@H](C)[C@@H]1CC[C@@H]2[C@H]3CC[C@H]4C[C@@H](N)CC[C@@]4(C)[C@@H]3CC[C@]21C	.	.	-6%[9.22 µM]	0%[7.66 µM]	.
CC(C)Cn1c(=O)c2ccccc2n2c(CCC(=O)NCc3ccc(Cl)cc3)nnc12	.	.	-7%	.	-5%
Nc1cc(C2CCCC2)nn1-c1ccccc1	?	2.2µM*	20µM*	13µM*	15µM*
O=C(c1ccco1)N1CCn2c1nc1ccccc12	?	?	11µM*	?	?
NCCOc1ccccn1	.	.	11%[9.22 µM]	-2%[7.66 µM]	.
O=C(NNC(=O)c1cc2ccccc2o1)c1ccc(F)cc1	1%	0%	.	.	17µM*
COc1ccccc1OCC(=O)Nc1c(C(=O)c2ccc(F)cc2)oc2ccccc12	.	.	-5%	.	4%
Oc1ccc(Cl)cc1CNc1ccc(Br)cn1	1%	0%	.	4%	19µM*
Cc1ccccc1N=Nc1ccc(O)c2ncccc12	-28%	-12%	-103%	-1%	-8%
Cc1cc(OCc2cc(C(=O)NC3CCC3)no2)cc(C)c1Cl	0%	-1%	.	.	1%
CC1CCN(CC2CCN(C(=O)Nc3ccc(Br)cc3F)CC2)CC1	.	.	.	.	-7%
CC(=O)N1c2ccccc2C(=O)C1N1CCN(c2cccc(C(F)(F)F)c2)CC1 (stereo not given)	.	.	.	.	-2%
Cc1ccc2cc(CN(Cc3ccco3)S(=O)(=O)c3c(C)ccc4nsnc34)c(=O)[nH]c2c1	-2%	1%	35µM*	16%	-13%
CSc1nnc(NC(=O)C23CC4CC(CC(C4)C2)C3)s1	?	?	.	.	24µM*
COc1ccc(-n2c(=O)c3ccc(C(=O)NCc4ccc(C)cc4)cc3n(CC(=O)Nc3ccc(C)cc3)c2=O)cc1	.	.	1%	.	-3%
CCN(Cc1ccccc1)C(=O)Cn1cc(S(=O)(=O)Cc2cccc(Cl)c2)c2ccccc21	.	.	.	.	1%
Cc1ccc(C)c(OCC(=O)N/N=C/c2c(C)nn(-c3ccccc3)c2Cl)c1	-2%	-2%	-9%	18%	3%
CC1CCN(C(=O)c2cccc(NC(=O)c3nsc4ccccc34)c2)CC1	.	.	.	.	3.4µM*
SMILES	Rab9 promoter act	NPC1 prom act	SMN2 splice up	Luc counter	FLuc modulator
CCn1c(=O)cc(OCC(=O)Nc2cccnc2)c2ccccc21	9%	-1%	-4%	-2%	-1%
O=C1c2ccccc2[C@@H]([C@@H]2c3ccccc3C(=O)c3cc(Br)ccc32)c2ccc(Br)cc21	.	.	0%[9.22 µM]	-7%[7.66 µM]	.
CC(=O)Nc1ccc(-c2nc3ccc(NC(C)=O)cc3o2)cc1	2µM*	2.5µM*	.	.	?
O=C(Cc1cccs1)NCc1cccc(CNC(=O)Cc2cccs2)c1	0%	-2%	12%	2%	-3%
COC(=O)c1cccc(-c2noc(-c3ccccc3F)n2)c1	0.28µM*	?	.	.	1.7µM*
Cc1ccc(NC(=O)COC(=O)Cn2c(C)csc2=O)cc1C	0%	1%	7%	0%	-11%
COC(=O)c1ccc(COc2ccc(/C=N/Nc3cccc(C(=O)O)c3)cc2)cc1	0.4µM*	0.71µM*	.	.	2.7µM*
O=C(COc1ccccc1C(=O)c1cnn(-c2ccccc2)c1)Nc1ccccc1	?	26%	25µM*	-8%	1.5µM*
CCN1CCC(N(Cc2ccc3c(c2)OCO3)C(=O)Nc2cc(Cl)ccc2C(=O)OC)CC1	.	.	.	.	1%
Cc1cccc(C(=O)Nc2sc3c(c2C(=O)Nc2ccccc2)CCC3)c1	.	.	-12%	.	?
O=C(CN1C(=O)NC2(CCCCC2)C1=O)Nc1ccc2c(c1)OCCCO2	3.2µM*	3.2µM*	.	.	12µM*
O=C(Nc1cccc2ccccc12)c1ccc(OC(=S)N2CCOCC2)cc1	2%	0%	24%	1%	11µM*
COCCNC(=O)c1ccc2c(c1)CCN2S(C)(=O)=O	0%	0%	-11%	4%	3%
Cc1ccc(NC(=O)N2CCC(CN3CCCCCC3)CC2)c(Cl)c1	.	.	.	.	2%
COc1cccc(C(=O)Nc2ccc3[nH]ncc3c2)c1	3.5µM*	2.8µM*	.	.	11µM*
O=C(CCCN1C(=O)/C(=C/c2cccs2)SC1=S)NNC(=O)c1ccncc1	0%	-6%	11%	-1%	4%
CCOC(=O)c1cccc(NC(=O)CSc2cc(=O)n(C)c3ccccc23)c1	.	.	-6%	.	-13%
COc1cccc(-c2nc3ccccc3c(=O)o2)c1	9%	12%	-13%	-21%	4.8µM*
O=C(COc1ccc([N+](=O)[O-])cc1)Nc1cccnc1	2%	-1%	.	-1%	-11%
Cc1ccc(C)c(Nc2nnc(-n3nc(C)cc3C)c3ccccc23)c1	.	.	4%	.	-3%
CCCCCCCCCCCCCCCCCCc1ccc(C(=O)/C=C/C(=O)O)cc1	.	.	7%	.	.
Cc1cccc(NC(=O)c2cnc3n(c2=O)CCS3)c1	3.5µM*	3.5µM*	11µM*	-5%	12µM*
C(=N\NCc1ccccc1)/c1ccc2ncccc2c1	1.6µM*	1.1µM*	.	.	4.3µM*
COc1ccc(NC(=O)c2cc3cc(OC)ccc3oc2=N)cc1	-1%	9%	-22%	6%	9.5µM*
O=C(O/N=C(\c1ccccc1)c1ccncc1)c1ccccc1F	-3%	-1%	3%	-3%	-1%
CCN1CCN(CC(=O)Nc2ccc3c(c2)OCCO3)C(=O)C1=O	3%	-4%	-31%	3%	2%
O=C1CCS/C(=N\N=C\c2ccc(Cl)cc2Cl)N1	?	?	.	.	19µM*
CC(CO)(CO)N=Cc1cc(I)cc(I)c1O	.	.	-11%[9.22 µM]	-4%[7.66 µM]	.
Cc1ccnc(NC(=O)COc2ccccc2[N+](=O)[O-])c1	?	2.2µM*	5µM*	-29%	1.7µM*
Cc1ccc(-c2cn3nc(N4CCCC(C(=O)NCc5ccc(F)cc5)C4)sc3n2)cc1 (stereo not given)	.	.	.	.	8.5µM*
